Entries with a potency or affinity are not part of this list.
The compounds below were run on Staphylococcus aureus. Settings: Concentration 32 ug.mL-1; ASSAY_TEST Inhibition of Bacterial Growth; detection method Absorption (OD600); MEDIA CAMHB; plate type 384well; NBS; CORNING #3640; time 18 hr.

| SMILES | Inhibition |
| --- | --- |
| O=[N+]([O-])c1ccc(-c2c(Nc3ccccc3)cccc2-c2ccccc2)cc1 | 23.01% |
| O=[N+]([O-])c1ccc2c3ccccc3n(-c3ccccc3)c2c1 | 11.65% |
| O=[N+]([O-])c1ccc(-c2ccccc2Nc2ccccc2)c(Cl)c1 | 13.69% |
| Cc1ccccc1Nc1ccccc1-c1ccc([N+](=O)[O-])cc1 | 21.4% |
| O=[N+]([O-])c1ccc(-c2ccccc2N(Cc2ccccc2)c2ccccc2)cc1 | 20.79% |
| c1ccc(Nc2ccccc2-c2ncccn2)cc1 | 6.34% |
| COc1cc([N+](=O)[O-])ccc1-c1ccccc1Nc1ccccc1 | 23.48% |
| COc1cc([N+](=O)[O-])ccc1-c1c(Nc2ccccc2)cccc1OC | 27.31% |
| CN(c1ccccc1)c1ccccc1-c1ccc([N+](=O)[O-])cc1 | 9.33% |
| COc1cccc(N(C)c2cccc(OC)c2-c2ccc([N+](=O)[O-])cc2C)c1 | 23.07% |
| O=[N+]([O-])c1ccc(-c2ccccc2Nc2ccccc2)cc1F | 18.96% |
| O=[N+]([O-])c1ccc(-c2cccc3c2[nH]c2ccccc23)cc1 | 21.52% |
| CC(=O)c1ccc(-c2ccccc2Nc2ccccc2)cc1 | 12.03% |
| O=[N+]([O-])c1ccc(-c2ccccc2Nc2ccccc2Br)cc1 | 15.02% |
| Cc1cc([N+](=O)[O-])ccc1-c1ccccc1N(C)c1ccccc1 | -10.68% |
| O=[N+]([O-])c1ccc(-c2ccccc2Nc2ccccc2)cc1C(F)(F)F | 23.3% |
| CC[C@@H](Nc1ccccc1-c1c(Cl)cc(Br)cc1Cl)c1ccccc1 | 29.88% |
| Clc1cc(Br)cc(Cl)c1-c1ccccc1Nc1ccccc1 | 22.27% |
| O=[N+]([O-])c1ccc(-c2ccccc2Nc2ccccc2)cc1 | -5.74% |
| N#Cc1ccc(-c2ccccc2Nc2ccccc2)cc1 | 12.74% |
| Cc1cccc(C)c1Nc1ccccc1-c1ccccc1[N+](=O)[O-] | 57.09% |
| O=[N+]([O-])c1cc(Cl)c(-c2ccccc2Nc2ccccc2)c(Cl)c1 | 19.61% |
| O=[N+]([O-])c1ccc(-c2c(Nc3ccccc3)ccc3ccccc23)cc1 | 8.24% |
| COc1cccc(Nc2ccccc2)c1-c1ccc([N+](=O)[O-])cc1 | 23.81% |
| COc1cccc(Nc2ccccc2)c1-c1c(Cl)cc(Br)cc1Cl | 19.63% |
| Cc1cc(C)c(Nc2ccccc2-c2ccc([N+](=O)[O-])cc2)c(C)c1 | -5.17% |
| COc1ccc(Nc2ccccc2-c2ccc([N+](=O)[O-])cc2)cc1 | 17.68% |
